# Compounds with a hit are over-represented: about 11% of the library has one in this group of screens.
# Tau fibril ThT: inhibitors of human tau fibril formation, thioflavin T binding; P10636; recombinant tau K18 P301L, heparin-induced fibrillization, ThT fluorescence; Potency, µM (series often up to 57.4 µM), inactives show at the top dose activity, negative = inhibition, hits mostly inhibitors; 270,000 compounds, 2.1% hits; AID 1460; also: potency is read from the fitted curve at half-maximal effect; nearly all actives have a fitted effect of over 55% in size
# Target sequence (P10636 561-689 P618L limits assumed): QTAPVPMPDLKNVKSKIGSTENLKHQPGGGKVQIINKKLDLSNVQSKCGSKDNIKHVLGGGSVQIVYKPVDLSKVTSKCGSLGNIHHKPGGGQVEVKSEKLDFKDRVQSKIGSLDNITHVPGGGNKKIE
#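 Tau K18 P301L fragment (15 uM unlabeled plus 0.24 uM Alexa 594-labeled) in 100 mM sodium acetate pH 7 with compound, fibrillization induced by 20 uM heparin for 6 hr at 37 C. Thioflavin T (30 uM) added, fluorescence read after 1 hr (ex 450, em 510 nm).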
# Coupling enz: inhibits coupling enzyme system, counter-screen for aldolase hits. 290,000 compounds, 0.67% hits. activity change, negative = inhibition, % at 58.2 µM, hits read low. coupling enzyme system counterscreen, AmpLite Red fluorescence. AID 2472; in the data active = activity change below about -30%
#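 Compounds tested against the coupling enzymes alone at 57.5 uM final; readout was AmpLite Red fluorescence (525/598 nm) after 20 min at RT.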
# Tau fluor counter: counter-screen for tau fibril formation inhibitors; AID 1463; 280,000 compounds, 0.93% hits; Potency, µM (top dose mostly 57.7 µM), inactives show at the top dose activity change, negative = decrease; tau K18 P301L Alexa594 fluorescence, heparin fibrillization; also: potency is read from the fitted curve at half-maximal effect; nearly all actives have a fitted effect of over 55% in size
#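 Human tau K18 P301L (15 uM unlabeled, 0.24 uM Alexa 594-labeled) in 100 mM sodium acetate pH 7 with 20 uM heparin, 6 hr at 37 C. ThT 30 uM added, 1 hr ambient; Alexa 594 FP and total fluorescence read at 555/632 nm.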
# Tau FP inhib: blocks human tau fibril formation measured by polarization | P10636 | Potency, µM (top dose mostly 57.7 µM), for the others: top-dose activity, negative = inhibition, actives largely listed as inhibitors | K18 P301L tau heparin fibrillization, Alexa594 FP, 6 h | 280,000 compounds, 0.39% hits; also: potency is read from the fitted curve at half-maximal effect; nearly all actives have a fitted effect of over 55% in size
#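 Human K18 P301L fragment (15 uM unlabeled plus 0.24 uM Alexa 594-labeled) in 100 mM sodium acetate pH 7 with compound, aggregation induced by 20 uM heparin for 6 hr at 37 C. ThT (30 uM) added for 1 hr, then Alexa 594 FP read.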
# Sfp inh: Sfp phosphopantetheinyl transferase inhibition; 310,000 compounds, 3.5% hits; Q9F4F7; Potency, µM, without a hit: largest response in the series, negative = inhibition, actives largely listed as inhibitors; AID 1490; Biochemical Sfp PPTase activity, qHTS;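 also: the enzyme is Sfp with the accession as filed and its product quenches rhodamine fluorescence; potency is read from the fitted curve at half-maximal effect; 0% = enzyme reaction without inhibitor and -100% = no enzyme wells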
#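 With Hepes-Na pH 7.6 buffer containing 10 mM MgCl2, Sfp (15 nM) modified BHQ-2-YbbR (12.5 uM) using rhodamine-CoA (5 uM). Two reads 30 minutes apart at 525/598 nm yielded each well's rate.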
# G9a block: blocks human histone lysine methyltransferase G9a; Potency, µM (highest dose often 102 µM), for the others: top-dose activity, negative = inhibition, actives largely listed as inhibitors; G9a H3K9 monomethylation, AlphaScreen, 2 h; 350,000 compounds, 8.8% hits; also: potency is read from the fitted curve at half-maximal effect; nearly all actives have a fitted effect of over 75% in size
# Target sequence (Q96KQ7 913-1193 limits assumed): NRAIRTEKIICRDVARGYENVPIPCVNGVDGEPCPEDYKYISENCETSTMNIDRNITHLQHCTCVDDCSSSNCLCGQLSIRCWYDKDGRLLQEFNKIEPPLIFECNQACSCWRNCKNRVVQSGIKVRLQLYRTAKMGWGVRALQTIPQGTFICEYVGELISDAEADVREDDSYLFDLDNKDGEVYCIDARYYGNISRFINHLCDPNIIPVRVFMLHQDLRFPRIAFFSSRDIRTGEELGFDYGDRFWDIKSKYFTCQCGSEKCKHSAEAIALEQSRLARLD
#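 Enzyme 20 nM + cpd, 15 min RT; add b-H3K9 pep 500 nM / SAM 20 uM; 2 h RT; anti-H3K9me1 Ab 0.5 ug/mL + SA donor / anti-rabbit acceptor beads 20 ug/mL each, 10 min; AlphaScreen read.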
# * marks the source's active call; other numbers are inactive results; u = inconclusive; x = no result given; ! = not active in a repeat; [ ] = dose if it differs, or a comment. Unless noted, calls follow the shape of the dose curve; as a rule, active = well fitted curve in the direction sought with a large enough effect; inconclusive = small, poorly fitted or top-dose-only effect, or another doubt; inactive = no such curve, though single readings can be large; an effect the other way counts as inactive or inconclusive. Unless noted, % is scaled to controls: 0 for no effect and ±100 for the full control effect.
SMILES,Tau fibril ThT,Coupling enz,Tau fluor counter,Tau FP inhib,Sfp inh,G9a block
O=C(CN1CCN(Cc2ccc(F)cc2Cl)C1=O)NCCc1ccccc1,-12.3%,4.2,-13.0%,0.9%,-9.5%,u
CCCCn1c(N)c(N(CC(C)C)C(=O)COC(=O)c2ccccc2NCCO)c(=O)[nH]c1=O,x,x,x,x,x,3.98µM*
CCc1cc(Cn2nc(-c3ccccc3)cc2C(=O)NCc2ccccc2OC)on1,x,x,x,x,x,7.8%[2.33 µM]
Oc1c(C(Nc2ccccn2)c2cccnc2)cc(Cl)c2cccnc12 (stereo not drawn),u,0.2,-7.1%,16.8%,-7.5%,28.2µM*
CC(C)NC(=O)CN1C(=O)c2cccnc2Sc2ccccc21,-2.5%,x,3.6%,4.5%,x,23.6%[59 µM]
CN(CC1CCOCC1)C(=O)CC1C(=O)NCCN1Cc1ccccc1F (stereo not drawn),x,-6.7,x,x,2.4%,x
C/C(=N\NC(N)=S)C1(C)CCCCC1,-2.7%,0.3,2.7%,-3.3%,u,50.1µM*
CCc1ccccc1OCC(=O)Nc1nc(-c2cccnc2)cs1,-4.2%,-2.2,-13.5%,-7.7%,-11.5%,13.3%
Cc1ccccc1CN1CCCC(C(=O)N2CCCCC2)C1 (stereo not drawn),x,-0.2,x,x,-25.9%,25.1µM*
Cc1ccc(C(=O)Oc2oc(-c3ccccc3)nc2C=Nc2ccc(N(C)C)cc2)cc1,u,-4.6,4.4%,-2.1%,u,61.3%[59 µM]
CCN1CCN(C(=O)NCc2ccccc2)CC1,x,1.1,x,x,-9.2%,22.4µM*
CSc1cccc(Nc2cc(C(=O)NCCCN(C)c3ccccc3)c3ccccc3n2)c1,-7.2%,x,2.82µM*[quencher],-7.3%,x,-31.2%[59 µM]
CCn1c(O)c(C=NCc2ccccc2)sc1=S,-1.3%,-0.8,-17.4%,13.6%,-14.1%,x
COCCNC(=O)Cn1c(=O)n(CCCCCC(=O)NCc2ccccc2Cl)c(=O)c2sccc21,2.2%,x,-3.1%,-3.5%,x,-2.4%[59 µM]
CC(=O)Nc1sc(N/N=C\c2cccc(Cl)c2)nc1-c1cccs1,10µM*,2.0,u,-5.9%,-3.6%,10µM*
Cc1[nH]c(=O)[nH]c(=O)c1/C=N/NC(=O)[C@H](C)N,3.5%,1.3,12.2%,1.8%,50.1µM*,u
Cc1cccc(NC(=O)c2c(N)sc3c2CCC(C)C3)c1 (stereo not drawn),8.91µM*,x,u,-14.7%,x,12.6µM*
O=C(Nc1cccc([N+](=O)[O-])c1)Nc1ccc2c(c1)CCC2,x,-3.9,x,x,-15.1%,108.4%
Cc1ccc(Cn2c(CN3CCC(C(=O)NCCc4ccccc4)CC3)cc3ccccc32)cc1,-3.0%,x,-10.9%,8.2%,x,8.91µM*
CSc1ccc2c(c1)[C@H](N1CCN(C)CC1)Cc1ccccc1S2,u,2.4,-14.6%,0.1%,-27.6%,u
Cc1ccc(S(=O)(=O)c2nnn3c2nc(Nc2ccc(C(C)C)cc2)c2sccc23)cc1C,15.9%,x,u,12.6µM*,x,-3.2%[59 µM]
CN1CCN(CC(=O)Nc2cc(S(=O)(=O)N3CCOCC3)ccc2Cl)CC1,x,x,x,x,x,-0.1%[0.501 µM]
Cc1ccc2nc(/N=C(\N)NC(=O)N3c4ccccc4Sc4ccccc43)nc(C)c2c1,u,0.0,u,14.3%,18.7%,50.1µM*
COc1ccc(-n2c(=O)c3ccccc3c3ccccc3c2=O)cc1,u,1.5,-2.0%,12.9%,13.3%,10µM*
Cc1cc(=O)c2c(O)c3c(O)cc(=O)c4c3c3c(cc(O)c1c23)C(C)(C)C=4O,8.91µM*,5.8,u,-13.0%,56.2µM*!,x
SMILES,Tau fibril ThT,Coupling enz,Tau fluor counter,Tau FP inhib,Sfp inh,G9a block
Cc1cc(C)n(-c2ccc([N+](=O)[O-])cc2-c2nn[nH]n2)n1,-1.3%,1.5,5.6%,6.9%,79.4µM*,u
Cc1cc(-c2cc(-c3ccc(Cl)cc3)nc(N)c2C#N)co1,u,-8.7,-10.6%,1.8%,10µM*,u
Cc1ccccc1NCC(=O)Nc1cc(S(=O)(=O)N2CCCCC2)ccc1C,x,x,x,x,x,3.4%[12.7 µM]
Cc1cccc(-c2nc(C#N)c(N3CCC(C)CC3)o2)c1,x,1.7,x,x,10.8%,-1.9%
Cc1ccc(S(=O)(=O)Nc2ccc(-n3cnnn3)cc2)c(C)c1,x,x,x,x,x,-6.6%[2.33 µM]
CC(=O)Nc1ccc(S(=O)(=O)Nc2ccc(Nc3ccccc3)cc2)cc1,x,0.2,x,x,-1.7%,39.8µM*
OC(CON=C1c2ccccc2-c2ccccc21)CN1CCNCC1 (stereo not drawn),-9.6%,0.2,-6.6%,1.7%,-54.4%,50.1µM*
CCOc1ccc(CNS(=O)(=O)c2c(C(=O)N3CCCCCC3)c(C)n(C)c2C)cc1OC,1.2%,x,-1.1%,0.2%,x,-4.4%[59 µM]
COc1cc(SC#N)ccc1N=Cc1c(C)[nH]n(-c2ccc(C)c(C)c2)c1=O,17.8µM*,-1.3,-19.0%,u,0.1%,10µM*
COc1ccc(OC)c(-n2c(-c3cc(-c4ccccc4)n[nH]3)n[nH]c2=S)c1,-8.5%,-1.3,-10.5%,7.7%,79.4µM*,1.58µM*
CC(=O)Nc1ccc(-c2csc(NC(=O)Cc3ccccc3F)n2)cc1,x,-9.6,x,x,2.7%,39.8µM*
Cc1nc(Nc2ccccc2)sc1-c1ccccc1,u,-10.4,7.94µM*[quencher],12.4%,u,u
Cc1ccc(C)c(S(=O)(=O)NNC(=O)c2sc(NS(=O)(=O)c3ccccc3)nc2C)c1,x,-3.1,x,x,4.0%,-4.8%
Cc1ccc(Cl)cc1NC(=O)c1cc(CN2CCCC2)on1,-8.8%,x,-1.4%,-4.1%,x,9.8%[59 µM]
CCOCCn1c(SCc2ccc(F)cc2)nc2c1c(=O)[nH]c(=O)n2C,-4.7%,0.1,-12.1%,-8.7%,0.1%,u
Cc1ccc(C(=O)NC2CC(C)(C)NC(C)(C)C2)cc1S(=O)(=O)N1CCCCC1,x,x,x,x,x,-30.8%
COc1cc(NS(=O)(=O)c2ccc(Nc3nc(-c4cccc([N+](=O)[O-])c4)cs3)cc2)nc(OC)n1,17.8µM*,3.8,u,u,3.5%,50.1µM*
COc1ccc(C(=O)NC(=S)NNC(=O)c2ccc(NC(C)=O)cc2)cc1Br,u,4.7,-24.1%,7.8%,9.0%,39.8µM*
CCN1CCCC1Cn1cnc2c([nH]c3cccc(Cl)c32)c1=O (stereo not drawn),-3.6%,0.8,-13.3%,-12.4%,-6.3%,31.6µM*
N#Cc1ccccc1OCC(O)CNCCNC(=O)Nc1ccccc1 (stereo not drawn),-2.8%,x,-4.8%,-7.2%,4.1%,37.2%[59 µM]
N#CCSc1nc(Nc2ccc3c(c2)OCO3)c2ccccc2n1,-17.0%,0.1,u,2.5%,-1.1%,11.3%[59 µM]
CC1=NN(c2ccccc2)C(=O)/C1=C/c1cc2cc(C)ccc2nc1N1CCCCC1,u,-15.3,u,-8.7%,-23.9%,-15.1%[0.0925 µM]

# Source: PubChem
